Experimental data as given in PubChem BioAssay (NCI).
The panel holds about 83,000 compounds, 20% with a hit somewhere; the sample as a whole holds those more often.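 Interpretation: 100, growth as untreated; towards 0, rising growth inhibition; 0, no net growth; 0 to -100, cell death. Compounds scoring below 10 were considered active.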 Calls of active or inactive are those of the source.

test system: MDA-MB-468 breast; experiment: NCI-60 one-dose screen, 48 h (100 = growth as untreated, 0 = no growth, -100 = all killed); settings: 10 µM unless noted

Row | Compound | growth
1 | O=S(=O)(NCCCNc1nccc(-c2cn(-c3ccccc3)nc2-c2ccc(Cl)c(O)c2)n1)c1ccccc1 | 59.7% (inactive)
2 | O=C1C2=C(CCN(Cc3ccccc3)C2)N2CCN=C2N1Cc1ccc(F)cc1F | 5.49% (active)
3 | CNc1nc(C)c(-c2nc(Nc3cccc(S(N)(=O)=O)c3)ncc2F)s1 | -38.3% (active)
4 | O=C(CSc1nnc(-c2ccc(Cl)cc2)n1-c1ccccc1)Nc1ccc(Cl)cc1 | 4.06% (active)
5 | CCCCCc1c(C)[nH]c(/C=C2\N=C(c3ccc[nH]3)C=C2Oc2ccc(Cl)cc2)c1C | -16.4% [100 µM] (active)
